# Screening results: PubChem, National Center for Advancing Translational Sciences (NCATS)
# G9a block: G9a (human) methyltransferase inhibition. Q96KQ7. G9a H3K9 monomethylation, AlphaScreen, 2 h. Potency, µM (series often up to 102 µM), inactives show top-dose activity, negative = inhibition, actives largely listed as inhibitors. 8.8% of 350,000 active. AID 504332; also: % is scaled to controls: 0 for no effect and ±100 for the full control effect; nearly all actives have a fitted effect of over 75% in size
#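 Readings reflect AlphaScreen signal from monomethyl-H3K9 antibody detection. HMT at 20 nM; substrate b-H3K9 500 nM; cofactor SAM 20 uM; 2 h RT reaction; compounds tested as titrations in qHTS with 15 min preincubation.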
# HP1b binding inh: HP1-beta chromodomain-methylated histone interaction inhibition; P83916; AlphaScreen HP1-beta / biotin-H3K9me3 peptide binding; Potency, µM (highest dose often 114 µM), for inactives: at the top dose activity change, negative = inhibition, most hits filed as inhibitors; 0.56% of 390,000 active; AID 540317; also: nearly all actives have a fitted effect of over 70% in size
#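 AlphaScreen: HP1-beta (50 nM) preformed 30 min with biotin-H3(1-18)K9me3 peptide (50 nM) in PBS pH 7.4, 0.01% Tween-20. Compound added for 30 min at RT, then streptavidin donor/nickel chelate acceptor beads (10 ug/mL) for 30 min.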
# L3MBTL1 inh: L3MBTL1 (human) inhibition; AlphaScreen L3MBTL1–H3K9me1 peptide binding; Potency, µM (highest dose often 57.1 µM), for inactives: at the highest dose activity, negative = inhibition, most hits filed as inhibitors; 0.66% of 230,000 active; also: % is scaled to controls: 0 for no effect and ±100 for the full control effect; nearly all actives have a fitted effect of over 60% in size
#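 Displacement of a biotinylated histone H3(1-15) peptide monomethylated at Lys9 (75 nM) from L3MBTL1 (50 nM) was measured by AlphaScreen after a 30 min room-temperature compound incubation; cefsulodin titration served as intraplate control.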
# BAZ2B inh: blocks human BAZ2B | 4.4% of 360,000 active | AlphaScreen BAZ2B-H3K14Ac peptide displacement | Q9UIF8 | Potency, µM (highest dose often 114 µM), for the others: at the top dose activity change, negative = inhibition, actives largely listed as inhibitors; also: % is scaled to controls: 0 for no effect and ±100 for the full control effect; nearly all actives have a fitted effect of over 60% in size
#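 BAZ2B 50 nM plus b-H3(5-23)K14Ac 50 nM, PBS pH 7.4/0.01% Tween-20, 30 min RT; compound added (max 110 uM), 30 min RT; streptavidin donor/Ni-chelate acceptor beads 10 ug/mL final, 20 min dark; AlphaScreen read.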
# JMJD2A Tudor: inhibitors of human JMJD2A Tudor domain; AlphaScreen JMJD2A-Tudor / H3K4me3 peptide binding; Potency, µM (top dose mostly 114 µM), without a hit: at the top dose activity change, negative = inhibition, actives largely listed as inhibitors; 4.4% of 390,000 active; AID 504339; also: % is scaled to controls: 0 for no effect and ±100 for the full control effect; nearly all actives have a fitted effect of over 50% in size
# GLS inh: blocks human kidney-isoform glutaminase activity; AID 624170; GLS enzymatic activity, qHTS titration; 0.21% of 410,000 active; Potency, µM (titrated, usually from 45.5 µM), without a hit: at the top dose activity change, negative = inhibition, most hits filed as inhibitors; also: % is scaled to controls: 0 for no effect and ±100 for the full control effect
#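 Coupled fluorescence readout: glutamate oxidase/HRP/Amplex Red detect glutamate formed by hKGA from L-glutamine (1 mM solution added). Buffer 45 mM KH2PO4 pH 8.2, 0.02% Tween-20; reads at t0 and 30 min RT.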
# Active calls of the source: *; ? = inconclusive; . = no result given; ! = not confirmed by another sample; [ ] = dose if it differs, or a comment. Compounds with a hit are over-represented: about 10% of the library has one in this group of screens. Calls follow the shape of the dose curve; as a rule, active = well fitted curve in the direction sought with a large enough effect; inconclusive = small, poorly fitted or top-dose-only effect, or another doubt; inactive = no such curve, though single readings can be large; an effect the other way counts as inactive or inconclusive. Potency is read from the fitted curve at half-maximal effect.
SMILES,G9a block,HP1b binding inh,L3MBTL1 inh,BAZ2B inh,JMJD2A Tudor,GLS inh
CC[N+](C)(CC)CCC/C(=N/O)C(O)(c1ccccc1)c1ccccc1,50µM*,12%,2%,-21%,?,0%
C=CCn1c(-c2ccccc2OC)n[nH]c1=S,2µM*,41%,5%,-9%,6.3µM*,7%
CCCCn1c(CNC(=O)C23CC4CC(CC(C4)C2)C3)nnc1SCC(=O)Nc1ccc(F)cc1,-42%[59 µM],21%,.,-14%,-21%,3%
Cc1ccccc1-n1ncc2c([N+](=O)[O-])cc([N+](=O)[O-])cc21,?,40µM*,?,32µM*,56µM*,4%
COc1cc(/C=N/NC(=O)[C@H](Cc2c[nH]c3ccccc23)NC(=O)OCC(C)C)cc([N+](=O)[O-])c1O,?,-17%,-3%,40µM*,?,19%
COc1cc(NS(=O)(=O)c2ccc(NC(=O)c3ccc(C(C)=O)cc3)cc2)nc(OC)n1,4%[59 µM],21%,.,-4%,-8%,3%
CN(C)CCCn1c2c(c(SCC(=O)Nc3cccc4ccccc34)nc1=O)CCC2,50µM*,-9%,-6%,13%,-17%,-1%
O=C(Nc1nccs1)OCc1ccccc1,.,12%,.,.,-10%,5%
Cc1cccc(S(=O)(=O)c2cn(Cc3ccc(F)cc3)c3cc(N4CCCCC4)c(F)cc3c2=O)c1,10%[59 µM],32%,.,3%,0%,2%
Cc1noc(C)c1-c1cc(NCc2cccs2)ncn1,5%[0.501 µM],.,.,.,.,.
CCNCc1ccccc1OCc1ccccc1,-5%,59%,-1%,-27%,-2%,3%
COc1ccc(C(=O)c2c(C(F)(F)F)oc3c2C(=O)c2ccccc2C3=O)cc1,7.9µM*,?,.,7.9µM*,?,1%
CN1CC(c2ccccc2)C2(SC(=S)N(Cc3ccco3)C2=O)C12C(=O)Nc1ccccc12 (stereo not given),?,-3%,.,?,?,-5%
NC(=O)c1c(N)sc2c1CCCC2,2.5µM*,2%,0%,?,-32%,8%
COc1ccc(N2CCN(CCNC(=O)Nc3ccc(Cl)cc3)CC2)cc1,8.9µM*,-2%,.,-1%,-7%,15%
Cc1ccc(OCC(=O)NNC(=O)c2ccc(NC(=O)C3CC3)cc2)c(C)c1,66%,30%,.,-2%,-16%,9%
CS(=O)(=O)c1ccc(N)c(SSc2cc(S(C)(=O)=O)ccc2N)c1,?,?,-21%,35µM*,1.4µM*,10µM*
O=[N+]([O-])c1ccccc1CN1CCN(Cc2c[nH]c3ccccc23)CC1,32µM*,?,1%,50µM*,10µM*,7%
CCCCOc1ccc(C(=O)N2CCN(CCc3ccncc3)CC2)cc1,-4%[59 µM],42%,.,?,-16%,-11%
O=C(O)c1cc(-c2cccnc2)nn1-c1ccccn1,28µM*,36%,2%,?,-9%,0%
CCn1c(C)c(C)c2cc(C(=O)NCc3ccc(OC)cc3OC)ccc21,?,-19%,.,?,?,5%
O=S(=O)(c1ccc2nc(Cl)c(Cl)nc2c1)N1CCN(S(=O)(=O)c2c(F)cccc2F)CC1,.,.,.,.,-11%,.
CCN(CC)CCN(C(=O)CCS(=O)(=O)c1ccccc1)c1nc2cc(C)cc(C)c2s1,35µM*,51%,.,-15%,-22%,1%
CCOC(=O)c1cnc2c(Cl)cc(Cl)cc2c1Nc1ccccc1OC,-4%[59 µM],37%,.,0%,-6%,-4%
CCCn1c2ccccc2c2cnn(CC(=O)NCCc3cc(OC)ccc3OC)c(=O)c21,-27%[59 µM],14%,.,-5%,-11%,0%
SMILES,G9a block,HP1b binding inh,L3MBTL1 inh,BAZ2B inh,JMJD2A Tudor,GLS inh
COc1ccc2c(CNCc3ccc(Cl)cc3)c(C(=O)O)n(Cc3ccccc3C)c2c1,-24%[59 µM],47%,.,-21%,-10%,-1%
CCCc1cc(=O)n2[nH]c(NCc3ccccc3OC)nc2n1,?,15%,.,-9%,-2%,0%
CCCC(C(=O)Nc1ccc2c(C)cc(=O)oc2c1)c1ccccc1 (stereo not given),22µM*,13%,.,56µM*,-24%,-3%
CCOc1ccc(CCNC(=O)c2nn(C)c3c2CSc2ccccc2-3)cc1,-34%[59 µM],-28%,.,-14%,-10%,1%
O=C(/C=C/c1cccs1)NC(=S)Nc1ccccc1,.,2%,-21%,32µM*,?,-2%
Cc1sc2nc(SCC(=O)NCc3ccco3)n(C)c(=O)c2c1C,-2%,18%,0%,4%,-17%,5%
COc1ccc(Nc2nc3ccccc3n3c(N)nnc23)cc1,4%[59 µM],7%,.,-22%,-27%,10%
O=C(NCc1ccc(Cl)cc1)c1cc2ccccc2oc1=O,.,3%,53%,24%,-28%,9%
CCc1c(C)sc(NC(=S)Nc2cccnc2)c1C(=O)OC,45µM*,10%,-12%,13%,-7%[57.1 µM],-15%
COC(=O)c1ccccc1NC(=O)Cn1nnc2sc(-c3ccccc3)cc2c1=O,-3%[59 µM],30%,.,-22%,-7%,-10%
CC12CCCCC1N(O)C(=O)C(=O)N2O (stereo not given),?,4%,10%,?,79µM*,-9%
CC(C)=CCc1cc([C@@H]2COc3c(ccc4c3C=CC(C)(C)O4)C2)c(O)cc1O,.,-9%,.,.,?,15%
CC(C)NC[C@@H](O)c1ccc(O)c(O)c1,18µM*!,?,?,?,45µM*,55%
CCCCN(Cc1ccccc1)S(=O)(=O)c1ccc2c(c1)CC(C)N2C(=O)CC (stereo not given),-5%[59 µM],85%,.,.,14%,7%
CCc1ccc(OCC(=O)NN2Cc3ccccc3C2=N)cc1,45µM*,20%,3%,-13%,1%,1%
COc1ccc(-c2nc3scc(CCNS(=O)(=O)c4ccc(F)cc4F)n3n2)cc1OC,2%[59 µM],10%,.,-10%,-14%,5%
